# Measurements reported in PubChem BioAssay.
# The source made the active and inactive calls. How the calls were made is not given here.
# Target: Pantothenate synthetase (Mycobacterium tuberculosis (strain ATCC 25618 / H37Rv)) (UniProt P9WIL5)
# Test: Recombinant Mtb pantothenate synthetase (PanC) inhibitors, coupled enzyme, confirmatory (AID 375);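 further: 0% = full reaction with vehicle and 100% = no enzyme background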
# Conditions: coupled enzyme assay; at 10 µM, hits give high values
# Chain of Pantothenate synthetase (Mycobacterium tuberculosis (strain ATCC 25618 / H37Rv)) (P9WIL5 whole entry, looked up): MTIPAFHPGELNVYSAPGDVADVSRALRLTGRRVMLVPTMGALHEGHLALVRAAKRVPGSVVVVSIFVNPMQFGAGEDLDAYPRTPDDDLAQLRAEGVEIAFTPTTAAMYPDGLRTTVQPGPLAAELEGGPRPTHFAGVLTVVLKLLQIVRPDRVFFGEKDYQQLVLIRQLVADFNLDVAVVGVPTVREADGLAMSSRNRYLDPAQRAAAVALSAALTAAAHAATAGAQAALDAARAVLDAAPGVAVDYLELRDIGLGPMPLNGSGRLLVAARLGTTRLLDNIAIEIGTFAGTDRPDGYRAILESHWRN
row,SMILES,inhibition
1,O=C(Nc1cccnc1)Nc1ccc(F)c(Cl)c1,0% (inactive)
2,Cn1c(=O)c2c(nc(NCc3ccccc3)n2CCCc2ccccc2)n(C)c1=O,0% (inactive)
3,O=c1cc(C(F)F)oc2c1ccc1ccccc12,0% (inactive)
4,O=C(CCNC(=O)Cn1ccc2ccccc2c1=O)NCCN1CCc2ccccc2C1,3% (inactive)
5,Cc1nc(NCCNC(=O)c2ccco2)c2c(C)c(C)sc2n1,2% (inactive)
6,Cc1ccc(C(C(=O)NC(C)(C)C)N(C(=O)c2csnn2)c2cccc(F)c2)o1 (centres undefined),0% (inactive)
7,CCN(Cc1cc2ccccc2[nH]c1=O)S(=O)(=O)c1ccccc1,0% (inactive)
8,CCOC(=O)Cn1c2c(c(=N)c3ccccc31)CCC2,13% (inactive)
9,Nc1nc(CN2CCOCC2)cs1,1% (inactive)
10,COc1ccc(OC)c(NC(=O)C2CCN(c3cc(-c4ccccc4)nc4ncnn34)CC2)c1,2% (inactive)
11,CCCCN(CCCC)CCn1cnc2c([nH]c3ccc(OC)cc32)c1=O,4% (inactive)
12,Cc1ccc(C(O)c2nc3ccccc3n2C(C)C)cc1 (centres undefined),0% (inactive)
13,CC(=O)c1ccc(NC2OC(C)C(O)C(O)C2O)cc1 (centres undefined),3% (inactive)
14,CCOC(=O)N1CCC(NC(=O)c2ccc(OC)c(CN3CC(=O)N4CCCC4C3=O)c2)CC1 (centres undefined),0% (inactive)
15,COc1ccc(S(=O)(=O)N(C)C2CCN(C)CC2)cc1,0% (inactive)
16,Cn1c(SCc2ccccc2)nnc1C1CCCNC1 (centres undefined),0% (inactive)
17,O=C(OCN1C(=O)c2ccccc2C1=O)c1ccc2c(=O)n3c(nc2c1)CCC3,0% (inactive)
18,CCc1nnc(NC(=O)COC(=O)CN2C(=O)c3ccccc3C2=O)s1,0% (inactive)
19,O=C(COc1ccc(S(=O)(=O)N2CCCC2)cc1Cl)NC1CC1,8% (inactive)
20,CCCn1nnnc1SCC(=O)c1ccc2c(c1)OCCO2,11% (inactive)

row,SMILES,inhibition
1,O=C(Cn1c(=O)n(CC2CCCO2)c(=O)c2ccccc21)c1ccccc1 (centres undefined),0% (inactive)
2,COC(=O)c1cc(Br)c(=O)n(CCC2=CCCCC2)c1,0% (inactive)
3,NCC(O)COc1ccc2c(c1)OCO2 (centres undefined),0% (inactive)
4,CCOC(=O)C(NC(C)=O)(NS(=O)(=O)c1ccccc1)C(F)(F)F (centres undefined),2% (inactive)
5,O=C(c1ccc(Cl)cc1)C1CCN(C(=O)NC2CCCCC2)CC1,0% (inactive)
6,O=C(C1CCN(S(=O)(=O)c2ccc(-n3cnnn3)cc2)CC1)N1CCN(c2ccccc2)CC1,11% (inactive)
7,Nc1nonc1-c1noc(-c2ccccc2Br)n1,0% (inactive)
8,Clc1ccccc1CN1CCc2sccc2C1,0% (inactive)
9,COc1ccccc1N1CCN(Cc2nc(N)nc(Nc3ccc(C)c(Cl)c3)n2)CC1,3% (inactive)
10,CCOC(=O)CSc1nc2sc(C)c(C)c2c(=O)n1C,0% (inactive)
11,O=S(=O)(c1ccc2c(c1)OCCO2)N1CCC(n2nnc3cc(F)ccc32)CC1,1% (inactive)
12,COc1cc(C)c(Br)cc1S(=O)(=O)N1CCOCC1,2% (inactive)
13,CCCN1Cc2cccc(C(=O)NCc3cccs3)c2C1=O,0% (inactive)
14,O=c1[nH]c(CN2CCN(Cc3ccccc3)CC2)nc2sc3c(c12)CCC3,0% (inactive)
15,COc1ccc(S(=O)(=O)N2CCSC2c2ccccc2)cc1 (centres undefined),1% (inactive)
16,CC(=O)Nc1cccc(Oc2nc(C)cc(C)c2C#N)c1,1% (inactive)
17,O=C(NCCCCNC(=O)c1c(F)c(F)c(F)c(F)c1F)c1c(F)c(F)c(F)c(F)c1F,0% (inactive)
18,Clc1ccc(Cn2ncc3c(NCc4cccnc4)ncnc32)cc1,0% (inactive)
19,CCOc1ccc(N(CC(=O)NC2CCCC2)S(=O)(=O)c2c(C)[nH]c(=O)[nH]c2=O)cc1,0% (inactive)
